PINK1 modulator: A Quantitative High throughput Screen to Identify Chemical Modulators of PINK1 Expression. PINK1 immunofluorescence, high-content cytometry, 24 h. Potency, µM (doses to about 76.6 µM), without a hit: at the highest dose activation (PINK1 increase), usual class: activators. 0.2% of 410,000 active. AID 624263, 2012; active means well fitted activation curve with a large enough effect; inconclusive means small, poorly fitted or top-dose-only effect; cell line not stated here; further: % of control where 0% means no effect; nearly all actives have a fitted effect of over 65% in size
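Stable cell line treated 24 h with compounds at 5 concentrations (CCCP controls), then fixed and immunostained for PINK1 plus nuclear and cell stains; PINK1 immunofluorescence quantified by laser-scanning microplate cytometry.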
KB-V1 cytotox: qHTS assay for MDR1-selective chemotherapeutics: Primary screen using the drug-selected MDR subline cells KB-V1; Potency, µM (top dose mostly 46.1 µM), usual class: cytotoxic; 3.4% of 400,000 active; KB-V1 MDR cells viability, CellTiter-Glo, 72 h; further: on the % scale 0 is the no-effect control and ±100 the full control effect; nearly all actives have a fitted effect of over 60% in size
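Potencies derive from concentration-effect curves fitted to normalized luminescence (CellTiter-Glo) of KB-V1 cells treated for 72 h at 37 degrees C in phenol-red-free DMEM containing 10% FBS.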
SW480 rerep: A quantitative high throughput screen for small molecules that induce DNA re-replication in SW480 colon adenocarcinoma cells; SW480 DNA re-replication, Hoechst DNA content imaging, 48 h; Potency, µM (series often up to 46.1 µM), for inactives: at the highest dose re-replication activation, most hits filed as activators; 1.8% of 340,000 active; AID 624297, 2012; further: % of control where 0% means no effect; nearly all actives have a fitted effect of over 55% in size
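DNA re-replication was detected as more nuclei of elevated Hoechst intensity after 48 hr exposure to compound (23 nL pinned per well of 250 cells).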
KB-3-1 cytotox: qHTS assay for MDR1-selective chemotherapeutics: Primary screen using the parental adenocarcinoma cell KB-3-1. KB-3-1 viability, CellTiter-Glo ATP luminescence, 72 h. Potency, µM (doses to about 46.1 µM), most hits filed as cytotoxic. 1.4% of 400,000 active. AID 1347075, 2019; further: on the % scale 0 is the no-effect control and ±100 the full control effect; nearly all actives have a fitted effect of over 60% in size
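Viability of parental KB-3-1 cells, measured by CellTiter-Glo luminescence, followed a 72 h incubation at 37 °C with pinned compounds in phenol-red-free DMEM containing 10% FBS.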
MCF10A rerep: A quantitative high throughput screen for small molecules that induce DNA re-replication in MCF 10a normal breast cells | MCF 10A DNA re-replication, Hoechst nuclear intensity, 48 h | 2.9% of 350,000 active | Potency, µM (highest dose often 46.1 µM), for the others: at the top dose activity, positive = re-replication, most hits filed as activators; further: % of control where 0% means no effect; nearly all actives have a fitted effect of over 50% in size
* marks the source's active call; other numbers are inactive results; i = inactive; ? = inconclusive; / = no result shown; ! = not confirmed by another sample; [ ] = dose if it differs, or a comment. Only some compounds are listed: those with a hit (about 6.7% of all), similar ones and a draw of the others. Unless noted, the call rests on the fitted dose curve; in most records, active means well fitted curve in the direction sought with a large enough effect; inconclusive means small, poorly fitted or top-dose-only effect, or another doubt; inactive means no such curve, though single readings can be large; an effect the other way counts as inactive or inconclusive. Potency means the concentration at half of the fitted maximal effect.

SMILES | PINK1 modulator | KB-V1 cytotox | SW480 rerep | KB-3-1 cytotox | MCF10A rerep
OC1CN=C2CCCc3c2n(c2ccc(Cl)cc32)C1 (centres undefined) | 3.0% | i | 2.6% | ? | ?
O=C(CN1C(=O)CCC1=O)Nc1nc(-c2ccc(Cl)s2)cs1 | 3.1% | i | 6.4% | i | 20.6µM*!
CN1CCCc2cc(C=O)ccc21 | 0.8% | i | -3.7%[9.22 µM] | i | 1.4%
CC1CC(=O)C(C(C2=C(O)CC(C)CC2=O)c2ccccc2)=C(O)C1 (centres undefined) | 2.1% | i | -10.2% | i | -0.9%
COc1cc(C(=O)Nc2ccc3c(c2)nc(C)n3C)cc(OC)c1OC | 10.8% | i | 14.6µM* | 4.11µM* | 24.8%
CCOC(=O)c1[nH]c2ccccc2c1NC(=O)c1ccc(S(=O)(=O)N(C)C)cc1 | 1.1% | i | -0.4% | i | 1.8%
CCCN1CCN(C(=O)c2cc(COc3ccc4ncccc4c3)on2)CC1 | 0.2% | ? | -1.9% | ? | 8.9%
CCC(=O)N1N=C(c2cccc(NS(C)(=O)=O)c2)CC1c1cccs1 (centres undefined) | -0.4% | 18.4µM* | -86.5% | i | 1.4%
O=C(Nc1ccccc1N1CCCCC1)c1ccc(-c2ccc(Cl)cc2)o1 | 9.3% | 20.6µM* | 2.91µM* | 8.2µM* | ?
CCOc1ccccc1NS(=O)(=O)c1cc(-c2cnc(C3CC3)o2)ccc1C | 2.3% | i | / | ? | /
Nc1c(C(=O)c2ccc(F)cc2)oc2ccccc12 | ? | i | 16.5% | ? | 7.31µM*
O=C(Nc1ccc(S(=O)(=O)Nc2cnc3ccccc3n2)cc1)c1ccc(F)cc1 | 0.7% | i | 7.31µM* | i | -4.8%
CCOc1ccccc1C1CC(=O)Nc2cc3c(cc21)OCCO3 (centres undefined) | 3.0% | ? | 2.91µM* | 0.461µM* | 7.31µM*
N#Cc1c(NC(=O)CSc2nc3ccccc3s2)sc2c1CCCC2 | 22.2% | 16.4µM* | -11.2% | i | ?
CCN(c1ccccc1)c1ncnc2c1cnn2-c1ccc(C)cc1C | 5.2% | i | / | i | /
COc1ccc(N(CC(=O)N2CCC(Cc3ccccc3)CC2)S(C)(=O)=O)cc1 | -2.3% | ? | 5.8µM* | i | ?
C=CCN=C1CCCc2c1[nH]c1ccc(C)cc21 | 0.3% | 3.26µM* | 0.2% | 6.51µM* | -10.0%
Cc1cccc(-n2cnc3cc(C(=O)NCCN4CCOCC4)ccc32)c1 | 3.6% | ? | / | i | /
COc1ccc(CN2C(=O)C(C)Nc3ncnc(N4CCN(c5ccccn5)CC4)c32)cc1 (centres undefined) | 7.8% | i | 2.1% | i | 2.0%
Cc1cccc(-n2c(-c3csc(C(C)C)c3)n[nH]c2=S)c1 | 0.0%[38.3 µM] | 18.4µM* | -6.2% | i | 0.9%
CC(=O)c1oc2ccccc2c1N | 7.5%[38.3 µM] | i | -2.8% | i | 1.0%
O=C(Nc1nccs1)c1ccc(-c2ccc([N+](=O)[O-])cc2)o1 | 35.5µM* | i | 1.3% | i | 9.3%
NC(=O)C1C(c2ccccc2)=C1c1ccccc1 | -0.5%[38.3 µM] | 20.6µM* | 3.3% | i | -0.9%
Cc1ccc(C)c(C(=O)N2CCC(c3nc4c(nnn4Cc4ccccc4)c(=O)[nH]3)CC2)c1 | 0.7% | i | / | i | /
O=C(O)CN1C(=O)C=CC1=O | -1.2% | i | / | i | /

Screens deposited in PubChem BioAssay by National Center for Advancing Translational Sciences (NCATS).
